SW480 rerep: A quantitative high throughput screen for small molecules that induce DNA re-replication in SW480 colon adenocarcinoma cells | SW480 DNA re-replication, Hoechst DNA content imaging, 48 h | Potency, µM (series often up to 46.1 µM), for inactives: at the highest dose re-replication activation, usual class: activators | 1.8% of 340,000 active | AID 624297, 2012; note: potency is the fitted concentration of half-maximal effect; % of control where 0% means no effect; nearly all actives have a fitted effect of over 55% in size
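250 cells/well; 23 nL cpd via pin tool; 48 hr, 37 C, 5% CO2; Hoechst 40 min; imager read of total nuclear intensity, ex 405/em 500-530 nm.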
RORgamma inh: qHTS for inhibitors of ROR gamma transcriptional activity. Nuclear receptor ROR-gamma (Mus musculus), P51450. Drosophila S2 Gal4-RORgamma UAS-luciferase reporter, 20 h. Potency, µM (titrated, usually from 53.6 µM), without a hit: at the highest dose activity change, negative = inhibition, actives largely listed as inhibitors. 5.4% of 310,000 active. AID 2551, 2010; note: potency is the fitted concentration of half-maximal effect; % is set by controls: 0 for no effect and ±100 for the full control effect; nearly all actives have a fitted effect of over 60% in size
Target sequence (P51450 whole entry, looked up, the tested form may be a part): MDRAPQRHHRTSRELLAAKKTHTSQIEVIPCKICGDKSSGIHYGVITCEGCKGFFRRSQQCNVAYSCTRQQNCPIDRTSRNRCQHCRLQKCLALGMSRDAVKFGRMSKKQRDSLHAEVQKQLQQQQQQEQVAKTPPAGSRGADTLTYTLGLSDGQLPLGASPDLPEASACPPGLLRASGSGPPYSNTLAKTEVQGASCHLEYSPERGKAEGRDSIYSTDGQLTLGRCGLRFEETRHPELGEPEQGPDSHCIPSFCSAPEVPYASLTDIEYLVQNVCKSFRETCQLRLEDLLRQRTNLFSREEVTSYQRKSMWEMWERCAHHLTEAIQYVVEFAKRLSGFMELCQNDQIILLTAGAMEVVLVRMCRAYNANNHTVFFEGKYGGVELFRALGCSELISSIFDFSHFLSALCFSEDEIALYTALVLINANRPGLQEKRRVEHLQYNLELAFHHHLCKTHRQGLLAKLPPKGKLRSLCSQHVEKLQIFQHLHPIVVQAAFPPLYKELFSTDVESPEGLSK
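Drosophila S2 cells stably expressing Gal4-DBD/mouse RORγ fusion under metallothionein promoter plus UAS-luciferase; compound 1 h, then 700 uM CuSO4 induction for 20 h at ambient temperature; inhibition read as reduced luminescence.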
VP16 counter: VP16 counterscreen qHTS for inhibitors of ROR gamma transcriptional activity. 3.5% of 310,000 active. Potency, µM (top dose mostly 53.6 µM), without a hit: at the top dose activity, negative = inhibition, actives largely listed as inhibitors. Drosophila S2 Gal4-VP16 UAS-luciferase, luminescence, 20 h;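 note: Gal4-VP16 expression switched on by copper sulfate through the metallothionein promoter; potency is the fitted concentration of half-maximal effect; % is set by controls: 0 for no effect and ±100 for the full control effect; nearly all actives have a fitted effect of over 50% in size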
IL-1B inflam inh: qHTS for Inhibitors of Inflammasome Signaling: IL-1-beta AlphaLISA Primary Screen; THP-1 LPS/ATP IL-1B secretion, AlphaLISA, 16 h; stronger effect = lower value; activity change, % at 57.5 µM; 4.7% of 360,000 active; AID 743279, 2014; in the data active = activity change below about -50%; inconclusive = mostly about -30% to -49%; note: % is set by controls: 0 for no effect and ±100 for the full control effect
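Secreted IL-1B measured by AlphaLISA bead assay after 16 h compound exposure of THP-1 cells; compounds (final up to 57.5 uM) added 1 h before LPS (250 ng/mL) and ATP (1.25 mM) stimulation; lower signal means less secretion.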
MCF10A rereplic: A quantitative high throughput screen for small molecules that induce DNA re-replication in MCF 10a normal breast cells. MCF 10A DNA re-replication, Hoechst nuclear intensity, 48 h. Potency, µM (titrated, usually from 46.1 µM), without a hit: at the highest dose activity, positive = re-replication, most hits filed as activators. 2.9% of 350,000 active. AID 624296, 2012; note: potency is the fitted concentration of half-maximal effect; % of control where 0% means no effect; nearly all actives have a fitted effect of over 50% in size
Numbers without * were called inactive; [ ] = remark or other dose. In the library only some 11% were active in any assay of this set; here they are far more common. Unless noted, calls come from the whole dose curve; as a rule, active = well fitted curve in the direction sought with a large enough effect; inconclusive = small, poorly fitted or top-dose-only effect, or another doubt; inactive = no such curve, though single readings can be large; an effect the other way counts as inactive or inconclusive.

Screening CSC(=NC#N)N1CCN(c2c(C)cccc2C)CC1 returned SW480 rerep -10%, RORgamma inh 11µM*, VP16 counter 14%[10 µM], IL-1B inflam inh -13 and MCF10A rereplic 22%.
O=C(Nc1ccc([N+](=O)[O-])cc1)Nc1ccon1 was read as SW480 rerep inconclusive, RORgamma inh 13%, VP16 counter -1%, IL-1B inflam inh 0 and MCF10A rereplic 5.8µM*.
Screening Nc1nc(=S)ss1 returned SW480 rerep inconclusive, IL-1B inflam inh -98* and MCF10A rereplic 21µM*.
Screening Cc1[nH]nc2c1C(c1ccoc1)C(C#N)=C(N)O2 (configuration not stated) returned SW480 rerep -2%, RORgamma inh 38%, VP16 counter 0%, IL-1B inflam inh inconclusive and MCF10A rereplic 2%.
For COc1ccc(C(=O)N2CCC3(CCN(Cc4nccs4)CC3)CC2)cc1 the results were RORgamma inh 4% and VP16 counter -2%.
Screening CCCCC[C@@H](C)N1C[C@@H](COCc2ccccc2)Oc2cc(N3CCC[C@H]3COC)ccc2S1(=O)=O returned IL-1B inflam inh 39.
`Cc1[nH]n(C(N)=S)c(=O)c1N=Nc1ccccc1C(F)(F)F` gave SW480 rerep -19%, RORgamma inh 0.32µM*, VP16 counter 2.5µM*, IL-1B inflam inh -7 and MCF10A rereplic 6%.
COC(=O)c1sccc1-n1cc2c(c1-c1ccccc1)c(=O)n(C)c(=O)n2C was read as IL-1B inflam inh 2.
For CCC(C)NC(=S)Nc1ccc(F)cc1 (configuration not stated) the results were SW480 rerep -13%, RORgamma inh 10µM*, VP16 counter inconclusive, IL-1B inflam inh 0 and MCF10A rereplic 9%.
Screening COCCNC(=O)C1CCCN(Cc2ccccc2-c2ccccc2)CC1 (configuration not stated) returned IL-1B inflam inh 22.
Screening COC(=O)c1ccc(C(NC(=O)OCc2ccccc2)/C(=C/[C@@H](C)C(=O)N(C)C)c2cccnc2)cc1 (some centres not stated) returned RORgamma inh 1% and VP16 counter -9%.
Screening COc1cc(C(F)(F)F)ccc1C(=O)NCCc1ccco1 returned SW480 rerep -14%, RORgamma inh -1%, VP16 counter 10%, IL-1B inflam inh inconclusive and MCF10A rereplic 1%.
For COc1ccc(Cl)cc1Cn1c(C)c(C(=O)NCc2ccccc2C(F)(F)F)sc1=O the results were IL-1B inflam inh -6.
COc1cc(C(=O)OCC(=O)N2c3ccccc3NC(=O)C2(C)C)ccc1OCC(C)C was read as SW480 rerep 7%, IL-1B inflam inh -81* and MCF10A rereplic inconclusive.
CC(=O)NC(=S)Nc1ccccc1C(=O)Nc1ccccc1 was read as SW480 rerep 3%, RORgamma inh 3%, VP16 counter -5%, IL-1B inflam inh 9 and MCF10A rereplic -6%.
Screening CCCC(C(=O)Nc1ccc(S(=O)(=O)N2CCCC2)cc1)c1ccccc1 (configuration not stated) returned SW480 rerep inconclusive, IL-1B inflam inh -23 and MCF10A rereplic 19%.
For CC(C)CSc1n[nH]c(=S)s1 the results were SW480 rerep 1%, RORgamma inh 10µM*, VP16 counter -10%, IL-1B inflam inh 21 and MCF10A rereplic -2%.
Cc1ccc(N2CCC(N3CCN(C)C(CCO)C3)CC2)cc1 (configuration not stated) was read as SW480 rerep -1%, RORgamma inh -20%, VP16 counter -10%, IL-1B inflam inh 8 and MCF10A rereplic inconclusive.
COc1ccc(C(=S)N2CCN(c3cccc(Cl)c3)CC2)c(OC)c1 was read as SW480 rerep 4.1µM*, RORgamma inh -34%, VP16 counter -12%, IL-1B inflam inh 50 and MCF10A rereplic 7.3µM*.
For CC(C)C(=O)Nc1cc2c3c(c1)CCC(=O)N3CCC2 the results were SW480 rerep -1%, RORgamma inh -11%, VP16 counter -6%, IL-1B inflam inh 36 and MCF10A rereplic 5%.
For CCCCC(=O)N(C)c1c(C)nc2ccc(C(=O)N3CCN(C(=O)c4ccco4)CC3)cn12 the results were IL-1B inflam inh -54*.
Screening CCOC(=O)Nc1ccc2nc(N3CCCCCC3)sc2c1 returned SW480 rerep 10µM*, RORgamma inh inconclusive, VP16 counter -18%, IL-1B inflam inh 46 and MCF10A rereplic 15µM*.
CC(C(=O)OCC(=O)Nc1ccccc1OC(F)F)N1C(=O)C2CC=CCC2C1=O (configuration not stated) was read as IL-1B inflam inh 14.
`COc1ccc(C2(C)NC(=O)N(CC(=O)Nc3ccc(-c4nc5ccc(C)cc5s4)cc3)C2=O)cc1` (configuration not stated) gave SW480 rerep inconclusive, RORgamma inh -14%, VP16 counter -9%, IL-1B inflam inh -9 and MCF10A rereplic 18µM*.
For Nc1ccc(-c2cnc(N)c(C(=O)c3cccnc3)n2)cn1 the results were SW480 rerep -2%, IL-1B inflam inh -91* and MCF10A rereplic 13%.
For COc1ccc(CCNc2nc(C)cc(=O)[nH]2)cc1OC the results were SW480 rerep -1%, IL-1B inflam inh 27 and MCF10A rereplic inconclusive.
For Cc1ccc(/C=C2\SC(=S)N(c3c(C)n(C)n(-c4ccccc4)c3=O)C2=O)cc1 the results were SW480 rerep 1%, RORgamma inh 45%, VP16 counter 12%, IL-1B inflam inh -80* and MCF10A rereplic 4%.
Cc1cc(N/N=C/c2ccccc2Cl)nc(NCc2ccccc2)n1 was read as SW480 rerep inconclusive, RORgamma inh inconclusive, VP16 counter inconclusive, IL-1B inflam inh -68* and MCF10A rereplic 16µM*.
For O=C1C=C(c2ccc3cc[nH]c3c2)C[C@@H](c2ccc3c(c2)OCO3)C1 the results were SW480 rerep inconclusive, IL-1B inflam inh 2 and MCF10A rereplic 21µM*.
Screening COCCn1c(C)cc(/C=C(\C#N)C(=O)OC(C)C(=O)Nc2ccc(NC(C)=O)cc2)c1C (configuration not stated) returned SW480 rerep 18µM*, IL-1B inflam inh 27 and MCF10A rereplic inconclusive.
CCCCCCCCN1C(=O)[C@H](CC(=O)N2CCCC2)C[C@@]2(C(=O)OC)CC(C)(C)CC=C12 was read as IL-1B inflam inh -5.

High-throughput results (PubChem)
